Measured values published in PubChem BioAssay AID1159580 (chemical genetic matrix, 2015).
Several values for one entry are separate records, joined by “and”; a condition that tells them apart may be missing. Identical values can stand only once. The campaign covered roughly 5,500 compounds. About 2,000 (36%) were called active. About 18% were inconclusive and are not listed. Rule as the data show it: active = normalized growth mostly below about 0.91 (no sharp cut-off); inconclusive = no clear call, values can overlap the other calls; inactive = mostly above about 0.92. Some of the results follow.

Assay: chemical genetic growth profiling, strain panel (AID 1159580);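 also: tested at 20 µM; growth read once vehicle control cultures reached saturation at 30 °C; 1 = growth at the plate median or of vehicle wells; lower values mean less growth of the strain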
Conditions: S. cerevisiae deletion strains, growth OD

Measured: normalized growth

Cn1cnc([N+](=O)[O-])c1Sc1ncnc2nc[nH]c12
inactive: locus YAL021C, strain ccr4, active compounds read low 1.03 | locus YAL026C, strain drs2, active compounds read low 1.04 | locus YAL030W, strain snc1, active compounds read low 1.02 | locus YAL040C, strain CLN3, active compounds read low 1.01 | locus YBL061C, strain skt5, active compounds read low 1.03 | locus YBR009C, strain hhf1, active compounds read low 1.01 | locus YBR021W, strain FUR4, active compounds read low 1.02 | locus YBR023C, strain chs3, active compounds read low 1.02 | locus YBR171W, strain sec66, active compounds read low 1.02 | locus YBR229C, strain ROT2, active compounds read low 1.01 | locus YBR231C, strain swc5, active compounds read low 1.01 | locus YBR279W, strain paf1, active compounds read low 1.01 | locus YCL011C, strain gbp2, active compounds read low 1.01 | locus YCL016C, strain dcc1, active compounds read low 1.04 | locus YCL029C, strain bik1, active compounds read low 0.997 | locus YCL069W, strain vba3, active compounds read low 1.02 | locus YCR088W, strain abp1, active compounds read low 1.02 | locus YDL005C, strain med2, active compounds read low 1.01 | locus YDL035C, strain GPR1, active compounds read low 1.03 | locus YDL040C, strain nat1, active compounds read low 1.02 | locus YDL074C, strain BRE1, active compounds read low 1.01 | locus YDL101C, strain DUN1, active compounds read low 1.01 | locus YDL134C, strain PPH21, active compounds read low 1.02 | locus YDL185W, strain tfp1, active compounds read low 1 | locus YDL192W, strain arf1, active compounds read low 0.994 | locus YDR001C, strain nth1, active compounds read low 1.02 | locus YDR069C, strain doa4, active compounds read low 1.02 | locus YDR101C, strain arx1, active compounds read low 0.999 | locus YDR137W, strain rgp1, active compounds read low 1.02 | locus YDR150W, strain NUM1, active compounds read low 0.999 | locus YDR159W, strain sac3, active compounds read low 1 | locus YDR162C, strain NBP2, active compounds read low 1.03 | locus YDR195W, strain ref2 0.996 | locus YDR297W, strain sur2, active compounds read low 1.03 | locus YDR318W, strain mcm21, active compounds read low 0.996 | locus YDR334W, strain swr1, active compounds read low 1.03 | locus YDR335W, strain msn5, active compounds read low 1.01 | locus YDR363W, strain ESC2, active compounds read low 1.01 | locus YDR388W, active compounds read low 0.985 | locus YDR392W, strain spt3, active compounds read low 1.04 | locus YDR502C, strain sam2, active compounds read low 0.985 | locus YEL003W, strain gim4, active compounds read low 1.03 | locus YEL037C, strain rad23, active compounds read low 1.01 | locus YEL061C, strain CIN8 (second series), active compounds read low 1.03 | locus YEL061C, strain CIN8, active compounds read low 1.01 | locus YER002W, strain NOP16, active compounds read low 0.995 | locus YER015W, strain faa2, active compounds read low 1.02 | locus YER016W, strain bim1, active compounds read low 1.01 | locus YER110C, active compounds read low 0.989 | locus YER111C, strain swi4, active compounds read low 1.03 | locus YER155C, strain BEM2 (second series), active compounds read low 0.996 | locus YER155C, strain BEM2, active compounds read low 1.01 | locus YER167W, strain BCK2, active compounds read low 1.02 | locus YFR010W, strain ubp6, active compounds read low 1 | locus YGL078C, strain dbp3, active compounds read low 0.988 | locus YGL086W, strain mad1, active compounds read low 0.991 | locus YGL167C, strain pmr1, active compounds read low 1.02 | locus YGL173C, strain kem1, active compounds read low 1.02 | locus YGL227W, strain vid30, active compounds read low 1 | locus YGL240W, strain doc1, active compounds read low 1.04 | locus YGL248W, strain PDE1, active compounds read low 1.01 | locus YGL253W, strain hxk2, active compounds read low 1.03 | locus YGR078C, strain PAC10, active compounds read low 1.01 | locus YGR135W, strain pre9, active compounds read low 0.991 | locus YGR229C, strain SMI1, active compounds read low 1.03 | locus YGR252W, strain gcn5, active compounds read low 0.974 | locus YHR013C, strain ard1, active compounds read low 1.02 | locus YHR027C, strain rpn1, active compounds read low 1.03 | locus YHR030C, strain SLT2, active compounds read low 1.02 and 1.08 | locus YHR079C, strain IRE1 (second series), active compounds read low 0.995 | locus YHR079C, strain IRE1, active compounds read low 1.05 | locus YHR094C, strain hxt1, active compounds read low 0.994 | locus YHR129C, strain ARP1, active compounds read low 1.01 | locus YHR142W, strain chs7, active compounds read low 1.06 | locus YHR200W, strain rpn10, active compounds read low 0.994 | locus YIL066C, strain RNR3, active compounds read low 1.03 | locus YIL073C, strain SPO22, active compounds read low 1.02 | locus YIL125W, strain kgd1, active compounds read low 0.991 | locus YIR030C, strain dcg1, active compounds read low 0.992 | locus YJL092W, strain hpr5, active compounds read low 1.02 | locus YJL095W, strain BCK1 (second series), active compounds read low 1 | locus YJL095W, strain BCK1, active compounds read low 0.988 and 1.05 | locus YJL115W, strain asf1, active compounds read low 1.05 | locus YJL129C, strain trk1, active compounds read low 1.03 | locus YJL134W, strain LCB3, active compounds read low 1.01 | locus YJL154C, strain vps35, active compounds read low 1.02 | locus YJL164C, strain tpk1, active compounds read low 1.04 | locus YJL166W, strain qcr8, active compounds read low 1.02 | locus YJL168C, strain set2, active compounds read low 0.993 | locus YJL187C, strain SWE1 (second series), active compounds read low 0.997 | locus YJR043C, strain POL32, active compounds read low 1.04 | locus YJR066W, strain TOR1, active compounds read low 0.998 | locus YJR075W, strain HOC1, active compounds read low 1.01 and 0.99
